“And” between values parts separate entries of the source, which are not always exact repeats. Equal values may be shown once. Results filed as inconclusive are left out. A call without a number means that no potency is given here. Some compounds were tested as several samples or in several runs, with calls that do not always agree. The source made the active and inactive calls. Unless noted, calls follow the shape of the full dose curve.
Assays:
[1] = Nuclear factor erythroid 2-related factor 2/antioxidant responsive element (Nrf2/ARE) small molecule agonists: qHTS cell viability counter screen in human keratinocytes (AID 1919968; active = well fitted curve in the direction sought with a large enough effect in the repeat runs; an effect the other way counts as inactive or inconclusive; also: nearly all actives have a fitted effect of over 55% in size; also: potency is read from the fitted curve at half-maximal effect)
Procedure, shortened: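 Fluorescence read-out from CellTiter-Fluor after 1 h at 37 C. Wells held HaCaT-derived ARE-luciferase reporter cells (1,500/well) treated 23 h with DMSO-dissolved compounds. Run in the same wells as the luciferase agonist read.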

[2] = molecular target: Gonadotropin-releasing hormone receptor (Homo sapiens) (UniProt P30968); assay: Human gonadotropin-releasing hormone receptor (GnRHR) small molecule agonists, calcium flux assay in GnRHR-HEK293 cells (AID 1920063); also: nearly all actives have a fitted effect of over 35% in size
Procedure, shortened: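 Calcium-dye fluorescence, Ex/Em=480/540, recorded every 1 sec over 3 min after compound addition to GnRHR-HEK293 cells. Cells had been seeded 18 hours earlier and dye-loaded for 1 hour at 37 C. Fifteen concentrations, triplicates.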

[3] = molecular target: KiSS-1 receptor (Homo sapiens) (UniProt Q969F8); assay: Human kisspeptin (KISS1R) small molecule agonists, calcium flux assay in KISS1R-HEK293 cells (AID 1920064; active = well fitted curve in the direction sought with a large enough effect in the repeat runs; an effect the other way counts as inactive or inconclusive)
Procedure, shortened: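 Calcium flux read-out: kinetic fluorescence at Ex/Em=480/540, 1 s intervals over 3 min, after pin-tool compound addition to dye-loaded KISS1R-HEK293 cells. Fifteen concentrations, triplicates.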

[4] = G protein-coupled receptor (GPCR) small molecule agonists, calcium flux assay: HEK293 wild type cell line counter screen (AID 1920065)
Procedure, shortened: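 Agonist mode; 18 h seeding at 37 C, 1 h dye load at 37 C; compounds pinned from DMSO, ATP as positive control; kinetic fluorescence 480/540 nm, 3 min, 1 s reads; 15 concentrations, triplicate.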

[5] = p53 small molecule agonists, cell-based qHTS assay with human liver microsomes (AID 1963577)
Procedure, shortened: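 p53RE-bla reporter cells were pre-incubated 5 h at 37 C, then treated with compounds plus human liver microsomes (0.5 mg/mL final) and NADPH (0.5 mg/mL final) for 16 h at 37 C. Beta-lactamase activity was read by LiveBLAzer fluorescence after 2 h at room temperature.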

[6] = p53 small molecule agonists, cell-based qHTS assay with rat liver microsomes (AID 1963578)
Procedure, shortened: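 p53RE-bla cells were exposed to compounds together with rat liver microsomes (0.5 mg/mL final) and NADPH (0.5 mg/mL final) for 16 h at 37 C, then read by LiveBLAzer beta-lactamase fluorescence after 2 h at room temperature.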

[7] = p53 small molecule agonists, cell-based qHTS assay with human liver microsomes: qHTS cell viability counter screen (AID 1963579); also: nearly all actives have a fitted effect of over 45% in size; also: potency is read from the fitted curve at half-maximal effect
Procedure, shortened: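 p53RE-bla cells (4,000/well) were pre-incubated 5 h at 37 C, then given compounds in DMSO plus human liver microsomes (0.5 mg/mL final) and NADPH (0.5 mg/mL final) for 16 h at 37 C. Viability was read by CellTiter-Glo luminescence.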

[8] = p53 small molecule agonists, cell-based qHTS assay with rat liver microsomes: qHTS cell viability counter screen (AID 1963580); also: nearly all actives have a fitted effect of over 45% in size; also: potency is read from the fitted curve at half-maximal effect
Procedure, shortened: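 Luminescent ATP readout (CellTiter-Glo, 30 min at room temperature) reports viability of p53RE-bla HCT-116 cells after 16 h at 37 C with test compounds under metabolic activation by rat liver microsomes and NADPH at 0.5 mg/mL final each.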

[9] = p53 small molecule agonists, cell-based qHTS assay: qHTS cell viability counter screen (AID 1963581); also: nearly all actives have a fitted effect of over 45% in size
Procedure, shortened: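 Cytotoxicity read-out: ATP-based luminescence (CellTiter-Glo, 30 min RT) measured in the same wells as the p53 reporter assay, HCT-116 p53RE-bla cells, 16 h compound exposure at 37 C.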

[10] = p53 small molecule agonists, cell-based qHTS assay (AID 1963582; active = well fitted activation curve with a large enough effect in the signal ratio in the repeat runs, not every such curve was filed as active; the % refers to the signal ratio)
Procedure, shortened: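 Fluorescence intensity read-out of a beta-lactamase reporter under a p53 response element. Cells were exposed to DMSO-dissolved compounds for 16 h at 37 C, then developed with FRET substrate for 2 h at RT.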

[11] = molecular target: 5-hydroxytryptamine receptor 2A (Homo sapiens) (UniProt P28223); assay: 5-hydroxytryptamine receptor 2A (HTR2A) small molecule antagonists, cell-based qHTS assay (AID 1963586); also: nearly all actives have a fitted effect of over 45% in size; also: potency is read from the fitted curve at half-maximal effect
Procedure, shortened: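 CHO cells stably expressing human HTR2A were plated for 18 h at 37 C, then loaded with calcium dye for 1 h. Compounds were preincubated 5 min at room temperature before DOI (4 nM solution) was added. Kinetic fluorescence was read for 3 min.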

[12] = molecular target: 5-hydroxytryptamine receptor 2A (Homo sapiens) (UniProt P28223); assay: 5-hydroxytryptamine receptor 2A (HTR2A) small molecule agonists, cell-based qHTS assay (AID 1963587); also: nearly all actives have a fitted effect of over 30% in size
Procedure, shortened: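 HTR2A-CHO cells, plated 18 h at 37 C/5% CO2, dye-loaded 1 h at 37 C; compounds in DMSO added by pin tool (agonist mode). Intracellular calcium flux read as kinetic fluorescence on FDSS over 2 min at 1 s intervals.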

[13] = molecular target: Muscarinic acetylcholine receptor M1 (Homo sapiens) (UniProt P11229); assay: Cholinergic receptor muscarinic 1 (CHRM1) small molecule antagonists, cell-based qHTS assay (AID 1963588); also: nearly all actives have a fitted effect of over 40% in size; also: potency is read from the fitted curve at half-maximal effect
Procedure, shortened: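 Compounds were tested at 15 concentrations in three independent runs. Dye-loaded CHRM1-CHO cells were exposed 5 min at room temperature before stimulation by acetylcholine added at 50nM. Intracellular calcium was read kinetically on FDSS for 3 min.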

[14] = molecular target: Beta-2 adrenergic receptor (Homo sapiens) (UniProt P07550); assay: Adrenergic beta2 receptor (ADRB2) small molecule antagonists, cell-based qHTS assay (AID 1963592); also: series mostly up to about 92 µM; nearly all actives have a fitted effect of over 50% in size
Procedure, shortened: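 Assay format: CHO-ADRB2 cells, 18-20hr seeding at 37C/5% CO2, then compound plus 1nM isoproterenol agonist mix for 0.5hr RT. Homogeneous time-resolved fluorescence cAMP detection after 1hr, expressed as 665/615 nm ratio.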

[15] = molecular target: Beta-2 adrenergic receptor (Homo sapiens) (UniProt P07550); assay: Adrenergic beta2 receptor (ADRB2) small molecule agonists, cell-based qHTS assay (AID 1963593);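 also: CHO cells stably overexpressing human ADRB2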
Procedure, shortened: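 CHO cells stably over-expressing ADRB2 were plated overnight at 37C, then dosed with compounds plus a stimulation mix containing 100uM IBMX and 25uM Ro-20-1724 for 0.5hr at room temperature. cAMP was measured by HTRF competition, 1hr.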

[16] = molecular target: D(2) dopamine receptor (Homo sapiens) (UniProt P14416); assay: Dopamine D2 receptor (DRD2) small molecule agonists, cell-based qHTS assay (AID 1963594); also: nearly all actives have a fitted effect of over 35% in size
Procedure, shortened: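 HEK293 cells stably expressing DRD2 were cultured 24 h at 37 C, then given Ro20-1724 (0.1 mM final) and compounds for 10 min at room temperature. NKH477 (200nM) was then added for 30 min. cAMP was read by HTRF.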

[17] = molecular target: Muscarinic acetylcholine receptor M1 (Homo sapiens) (UniProt P11229); assay: Cholinergic receptor muscarinic 1 (CHRM1) small molecule agonists, cell-based qHTS assay (AID 1963589); also: nearly all actives have a fitted effect of over 35% in size
Procedure, shortened: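 Calcium flux read-out: kinetic fluorescence at 1 sec intervals after pin-tool compound addition to dye-loaded CHRM1-CHO cells (human M1). Agonist mode; 15 concentrations tested in triplicate independent runs.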

[18] = cAMP Responsive Elements (CRE) small molecule antagonists, cell-based qHTS assay (AID 1963591; active = well fitted inhibition curve with a large enough effect in the signal ratio in the repeat runs, not every such curve was filed as active; the % refers to the signal ratio)
Procedure, shortened: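 HEK293T CRE-bla; 18 h preincubation; compound pin-transfer; NKH477 0.25 uM final, 3 h, 37 C; LiveBLAzer FRET substrate 2 h RT.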

[19] = molecular target: D(2) dopamine receptor (Homo sapiens) (UniProt P14416); assay: Dopamine D2 receptor (DRD2) small molecule antagonists, cell-based qHTS assay (AID 1963595; active = well fitted inhibition curve with a large enough effect in the signal ratio in the repeat runs, with a control signal flat; the % refers to the signal ratio; also: potency is read from the fitted curve at half-maximal effect)
Procedure, shortened: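 Antagonist mode in DRD2-HEK293 cells: after compound addition with 0.1 mM Ro20-1724, cells received quinpirole (12 nM) and NKH477 (200 nM) for 30 min at room temperature; HTRF cAMP read after 1 h detection.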

[20] = cAMP Responsive Elements (CRE) small molecule agonists, cell-based qHTS assay (AID 1963590)
Procedure, shortened: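 Beta-lactamase reporter readout: LiveBLAzer B/G FRET substrate, 2 h at room temperature, added after 3 h compound treatment of CRE-bla HEK 293T cells at 37 C/5% CO2.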

Sequence of 5-hydroxytryptamine receptor 2A (Homo sapiens) (P28223 whole entry, looked up): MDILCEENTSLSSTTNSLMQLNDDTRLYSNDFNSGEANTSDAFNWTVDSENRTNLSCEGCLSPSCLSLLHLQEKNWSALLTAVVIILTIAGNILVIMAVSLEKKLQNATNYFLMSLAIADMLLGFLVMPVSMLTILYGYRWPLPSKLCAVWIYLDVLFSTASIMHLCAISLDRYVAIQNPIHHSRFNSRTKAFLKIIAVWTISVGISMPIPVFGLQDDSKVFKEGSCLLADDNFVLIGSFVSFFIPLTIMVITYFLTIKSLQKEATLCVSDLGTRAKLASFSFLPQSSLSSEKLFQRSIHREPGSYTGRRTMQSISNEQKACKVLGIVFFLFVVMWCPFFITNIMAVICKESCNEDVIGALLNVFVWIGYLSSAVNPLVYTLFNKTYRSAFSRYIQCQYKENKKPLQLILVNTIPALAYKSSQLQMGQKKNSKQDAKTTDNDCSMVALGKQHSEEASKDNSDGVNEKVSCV
Sequence of Beta-2 adrenergic receptor (Homo sapiens) (P07550 whole entry, looked up): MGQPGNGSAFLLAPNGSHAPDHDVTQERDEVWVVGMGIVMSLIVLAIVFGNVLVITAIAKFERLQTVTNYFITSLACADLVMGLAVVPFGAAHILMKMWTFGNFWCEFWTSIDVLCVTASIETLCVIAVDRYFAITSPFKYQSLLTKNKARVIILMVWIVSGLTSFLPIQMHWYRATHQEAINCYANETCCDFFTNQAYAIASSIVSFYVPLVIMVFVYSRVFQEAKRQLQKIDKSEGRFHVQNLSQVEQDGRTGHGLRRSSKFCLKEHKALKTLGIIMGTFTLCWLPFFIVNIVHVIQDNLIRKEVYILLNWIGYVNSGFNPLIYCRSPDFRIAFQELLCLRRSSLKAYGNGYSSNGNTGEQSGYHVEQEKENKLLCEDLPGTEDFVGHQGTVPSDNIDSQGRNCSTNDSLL
Sequence of Gonadotropin-releasing hormone receptor (Homo sapiens) (P30968 whole entry, looked up): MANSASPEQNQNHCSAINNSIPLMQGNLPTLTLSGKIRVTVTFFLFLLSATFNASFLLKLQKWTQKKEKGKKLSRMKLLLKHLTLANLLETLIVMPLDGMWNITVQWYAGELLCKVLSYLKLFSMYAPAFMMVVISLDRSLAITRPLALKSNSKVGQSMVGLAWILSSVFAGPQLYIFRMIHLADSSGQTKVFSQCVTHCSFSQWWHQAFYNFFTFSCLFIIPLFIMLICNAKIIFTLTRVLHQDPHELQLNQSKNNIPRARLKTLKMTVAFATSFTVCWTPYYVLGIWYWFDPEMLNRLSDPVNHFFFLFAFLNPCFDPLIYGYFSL
Sequence of D(2) dopamine receptor (Homo sapiens) (P14416 whole entry, looked up): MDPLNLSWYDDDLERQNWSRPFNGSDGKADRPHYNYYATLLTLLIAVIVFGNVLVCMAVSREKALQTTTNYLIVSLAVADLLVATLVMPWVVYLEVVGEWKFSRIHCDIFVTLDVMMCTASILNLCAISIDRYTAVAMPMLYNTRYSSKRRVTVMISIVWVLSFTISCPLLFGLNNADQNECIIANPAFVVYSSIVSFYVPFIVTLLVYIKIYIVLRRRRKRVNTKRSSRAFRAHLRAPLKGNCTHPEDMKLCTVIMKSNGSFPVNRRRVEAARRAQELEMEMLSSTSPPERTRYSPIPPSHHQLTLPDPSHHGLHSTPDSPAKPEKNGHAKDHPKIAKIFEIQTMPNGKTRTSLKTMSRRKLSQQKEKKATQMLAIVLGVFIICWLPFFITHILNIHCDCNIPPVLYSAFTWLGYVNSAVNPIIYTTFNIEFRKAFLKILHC
Sequence of Muscarinic acetylcholine receptor M1 (Homo sapiens) (P11229 whole entry, looked up): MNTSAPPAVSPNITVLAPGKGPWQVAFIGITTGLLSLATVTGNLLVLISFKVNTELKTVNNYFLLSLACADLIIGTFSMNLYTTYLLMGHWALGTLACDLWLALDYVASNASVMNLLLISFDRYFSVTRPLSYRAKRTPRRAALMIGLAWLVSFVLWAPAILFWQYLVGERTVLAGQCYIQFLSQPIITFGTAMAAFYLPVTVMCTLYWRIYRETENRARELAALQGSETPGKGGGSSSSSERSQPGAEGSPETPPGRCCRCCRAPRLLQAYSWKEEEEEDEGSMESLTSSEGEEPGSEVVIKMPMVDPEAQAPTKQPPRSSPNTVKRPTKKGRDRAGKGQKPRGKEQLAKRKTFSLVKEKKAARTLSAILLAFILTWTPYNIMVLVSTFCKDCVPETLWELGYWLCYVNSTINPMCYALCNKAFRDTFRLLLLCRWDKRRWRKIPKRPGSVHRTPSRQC
Sequence of KiSS-1 receptor (Homo sapiens) (Q969F8 whole entry, looked up): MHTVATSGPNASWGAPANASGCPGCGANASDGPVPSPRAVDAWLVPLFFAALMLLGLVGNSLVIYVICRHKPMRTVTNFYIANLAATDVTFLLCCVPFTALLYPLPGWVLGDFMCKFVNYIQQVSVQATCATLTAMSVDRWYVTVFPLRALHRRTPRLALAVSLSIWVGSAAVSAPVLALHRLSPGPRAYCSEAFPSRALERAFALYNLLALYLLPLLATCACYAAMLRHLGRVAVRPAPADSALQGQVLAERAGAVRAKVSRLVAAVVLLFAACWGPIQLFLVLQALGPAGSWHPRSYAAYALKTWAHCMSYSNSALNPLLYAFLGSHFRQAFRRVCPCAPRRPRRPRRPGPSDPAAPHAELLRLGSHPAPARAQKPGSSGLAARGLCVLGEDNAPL

Row | Compound | Potency [1] | Potency [2] | Potency [3] | Potency [4] | Potency [5] | Potency [6] | Potency [7] | Potency [8] | Potency [9] | Potency [10] | Potency [11] | Potency [12] | Potency [13] | Potency [14] | Potency [15] | Potency [16] | Potency [17] | Potency [18] | Potency [19] | Potency [20]
1 | CCC(C)O (stereo not given) | inactive | inactive | inactive | inactive | inactive | inactive | inactive | inactive | inactive | inactive | inactive | inactive | inactive | inactive | inactive | inactive | – | – | – | –
2 | CC(=O)Nc1ccc(/C=N/NC(N)=S)cc1 | inactive | inactive | inactive | inactive | inactive | inactive | inactive | inactive | inactive | inactive | – | inactive | inactive | inactive | – | inactive | inactive | inactive | inactive | –
3 | O=P(O)(O)OP(=O)(O)O | inactive | inactive | inactive | inactive | inactive | inactive | inactive | inactive | inactive | inactive | inactive | inactive | inactive | inactive | – | inactive | – | inactive | inactive | inactive
4 | CO | inactive | inactive | inactive | inactive | inactive | inactive | inactive | inactive | inactive | inactive | inactive | inactive | – | inactive | inactive | – | inactive | inactive | inactive | inactive
5 | Sc1nc(S)nc(S)n1 | inactive | inactive | inactive | inactive | inactive | inactive | inactive | – | inactive | inactive | inactive | inactive | inactive | inactive | inactive | inactive | inactive | inactive | inactive | inactive
6 | CN(C)CCCN1c2ccccc2Sc2ccc(Cl)cc21 | 54.5 µM (active) | inactive | inactive | inactive | inactive | inactive | inactive | inactive | – | – | – | – | – | inactive | – | inactive | – | – | – | –
7 | CC(C)OC(=O)OCOP(=O)(CO[C@H](C)Cn1cnc2c(N)ncnc21)OCOC(=O)OC(C)C | inactive | inactive | inactive | inactive | inactive | inactive | inactive | – | inactive | inactive | inactive | inactive | inactive | inactive | – | inactive | inactive | inactive | inactive | inactive
8 | CC(CO)(CO)CO | inactive | inactive | inactive | inactive | inactive | inactive | inactive | – | inactive | – | inactive | inactive | inactive | inactive | – | inactive | inactive | inactive | inactive | inactive
9 | O=C(CS)OCCOC(=O)CS | inactive | inactive | inactive | inactive | inactive | inactive | inactive | inactive | inactive | – | inactive | inactive | – | inactive | inactive | inactive | inactive | – | inactive | inactive
10 | COc1cc(C(=O)NC2CCN(C)CC2)ccc1Nc1ncc2c(n1)N(C1CCCC1)CC(F)(F)C(=O)N2C | 28.1 µM (active) | inactive | inactive | inactive | inactive | inactive | 16.7 µM (active) | 37.4 µM (active) | – | – | inactive | inactive | – | inactive | inactive | inactive | – | – | 49.9 µM (active) | –
11 | CN(C)CCCN1c2ccccc2CCc2ccc(Cl)cc21 | 61.1 µM (active) | inactive | inactive | inactive | inactive | inactive | 40.8 µM (active) and inactive | inactive | inactive | – | – | – | – | inactive | inactive | inactive | – | inactive | 61.1 µM (active) and 18.8 µM (active) | inactive
12 | O=C(c1ccccc1)c1ccc(O)cc1O | inactive | inactive | inactive | inactive | inactive | inactive | inactive | inactive | inactive | – | 38.2 µM (active) and 33.4 µM (active) | inactive | 19.2 µM (active) and inactive | inactive | – | – | inactive | inactive | inactive | –
13 | O=C(Nc1ccc2c(c1)Cc1ccccc1-2)C(F)(F)F | inactive | inactive | inactive | inactive | inactive | inactive | inactive | inactive | – | – | inactive | – | – | inactive | – | inactive | inactive | inactive | inactive | inactive
14 | CC1CN(c2ccccc2)NC1=O (stereo not given) | inactive | inactive | inactive | inactive | inactive | inactive | inactive | inactive | – | inactive | inactive | – | inactive | inactive | inactive | inactive | inactive | inactive | – | inactive
15 | CCCCCC(C)OC(=O)COc1ccc(Cl)c2cccnc12 (stereo not given) | inactive | inactive | inactive | inactive | inactive | inactive | inactive | inactive | – | inactive | inactive | inactive | inactive | inactive | inactive | inactive | inactive | inactive | inactive | –
